Test results from PubChem BioAssay (NCI).
This is part of a sample that, as a whole, favours compounds with a hit. Of some 79,000 tested, about 15% had one in any assay. Activity calls are given as the source filed them. No stated cut-off is given here; in the data, active means growth inhibition above about 70%; inactive means the rest.

How the values were obtained:
[1] = NCI Yeast Anticancer Drug Screen. Data for the rad52 strain (AID 147);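 further: 0% = growth of vehicle-treated control cultures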; conditions: S. cerevisiae rad52 mutant growth inhibition, active compounds read high
Method in brief: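 Vehicle-treated cultures served as the reference for growth inhibition of compound-exposed yeast bearing a DNA repair mutation.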

[2] = NCI Yeast Anticancer Drug Screen. Data for the wt1 strain (AID 149);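 further: 0% = growth of vehicle-treated wt1 cultures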; conditions: S. cerevisiae wt1 strain (SPY 50644) growth inhibition, active compounds read high
Method in brief: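 Growth inhibition read against vehicle controls after compound exposure of the wt1 yeast strain.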

[3] = NCI Yeast Anticancer Drug Screen. Data for the rad50EPP+ strain (AID 151);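 further: 0% = growth of vehicle-treated control cultures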; conditions: S. cerevisiae rad50 mutant strain, active compounds read high
Method in brief: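 In this screen, rad50EPP+ yeast were exposed to compounds. Growth inhibition was scored against vehicle-treated controls.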

[4] = NCI Yeast Anticancer Drug Screen. Data for the mgt1 strain (AID 153); conditions: S. cerevisiae mgt1 mutant growth inhibition, active compounds read high
Method in brief: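 mgt1 strain exposed; growth vs vehicle control recorded as inhibition.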

[5] = NCI Yeast Anticancer Drug Screen. Data for the rad50 strain (AID 155);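 further: 0% = growth of vehicle-only cultures of the same strain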; conditions: S. cerevisiae rad50 strain growth inhibition, active compounds read high
Method in brief: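 Readout: growth inhibition relative to vehicle-treated cultures. Compound exposure was carried out in a genetically defined yeast strain deficient in DNA damage repair.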

[6] = NCI Yeast Anticancer Drug Screen. Data for the mec2-1 strain (AID 157); conditions: S. cerevisiae mec2-1 strain, active compounds read high
Method in brief: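 Vehicle-treated cultures served as reference for growth inhibition of compound-exposed mec2-1 yeast.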

[7] = NCI Yeast Anticancer Drug Screen. Data for the rad14 strain (AID 159);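 further: 0% = growth of vehicle-treated control cultures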; conditions: S. cerevisiae rad14 strain growth inhibition, active compounds read high
Method in brief: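 Growth inhibition vs vehicle controls; genetically altered yeast strain (DNA damage repair defect) treated with test compounds.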

[8] = NCI Yeast Anticancer Drug Screen. Data for the sgs1 mgt1 strain (AID 161);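 further: 0% = growth of cultures given vehicle only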; conditions: S. cerevisiae sgs1 mgt1 strain, active compounds read high
Method in brief: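 Mutant yeast exposed to compound; growth scored against vehicle-only wells.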

[9] = NCI Yeast Anticancer Drug Screen. Data for the CLN2oe strain (AID 163);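 further: 0% = growth of vehicle-only control cultures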; conditions: S. cerevisiae CLN2oe strain, active compounds read high
Method in brief: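 Inhibition relative to vehicle-treated yeast is reported. Cells: strain with genetic alteration in cell-cycle control, grown with compound.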

[10] = NCI Yeast Anticancer Drug Screen. Data for the cln2 rad14 strain (AID 165);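 further: 0% = growth equal to vehicle treated cultures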; conditions: S. cerevisiae cln2 rad14 strain, active compounds read high
Method in brief: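 Each compound was tested on cln2 rad14 yeast. Inhibition of growth was calculated against vehicle-exposed controls.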

[11] = NCI Yeast Anticancer Drug Screen. Data for the bub3 strain (AID 167); conditions: S. cerevisiae bub3 mutant strain, active compounds read high
Method in brief: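 Readout: yeast growth inhibition, expressed relative to vehicle-only wells. The test organism is a mutant strain from a panel with lesions in DNA repair or checkpoint genes.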

[12] = NCI Yeast Anticancer Drug Screen. Data for the wt2 strain (AID 169);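 further: 0% = growth of vehicle-treated yeast cultures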; conditions: S. cerevisiae wt2 strain growth inhibition, active compounds read high
Method in brief: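 Inhibition of yeast growth was determined after compound treatment, normalised to controls receiving only vehicle.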

[13] = NCI Yeast Anticancer Drug Screen. Data for the mlh1 strain (AID 171);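 further: 0% = growth of vehicle-treated control cultures of the same strain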; conditions: S. cerevisiae mlh1 strain growth inhibition, active compounds read high
Method in brief: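 Vehicle-normalised growth inhibition of a repair- or checkpoint-altered yeast strain following compound treatment.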

[14] = NCI Yeast Anticancer Drug Screen. Data for the sgs1 strain (AID 173);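 further: 0% = growth of vehicle-only control cultures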; conditions: S. cerevisiae sgs1 mutant, active compounds read high
Method in brief: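 Screen format: yeast with repair or checkpoint alterations, compound exposure, growth read relative to vehicle.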

[15] = NCI Yeast Anticancer Drug Screen. Data for the mlh1 rad18 strain (AID 175); conditions: S. cerevisiae mlh1 rad18 strain growth inhibition, active compounds read high
Method in brief: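 Vehicle-treated cultures served as the reference for growth inhibition in a yeast strain carrying DNA damage repair alterations exposed to each compound.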

[16] = NCI Yeast Anticancer Drug Screen. Data for the rad18 strain (AID 177); conditions: S. cerevisiae rad18 mutant growth inhibition, active compounds read high
Method in brief: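 Test articles were incubated with altered yeast defective in DNA damage repair. Results are given as inhibition of growth versus vehicle.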

[17] = at 5.0 µM (retest, dose inferred, filed as 0.5)
[18] = at 50.0 µM (retest, dose inferred, filed as 5.0)

Measured: growth inhibition

O/N=c1/ccn(O)c2ccccc12
inactive: [1]; at 1.2 µM 49% | [2]; at 1.2 µM 0% | [2]; at 3.7 µM 8% | [2]; at 11.0 µM 20% | [2]; at 33.0 µM 43% | [2]; at 100.0 µM 61% | [4]; at 1.2 µM -1% | [4]; at 3.7 µM 7% | [4]; at 11.0 µM 23% | [4]; at 33.0 µM 51% | [6]; at 1.2 µM 51% | [9]; at 1.2 µM -8% | [9]; at 3.7 µM -5% | [9]; at 11.0 µM 8% | [9]; at 33.0 µM 37% | [9]; at 100.0 µM 58% | [11]; at 1.2 µM -5% | [11]; at 3.7 µM 5% | [11]; [17] 11% | [11]; at 11.0 µM 24% | [11]; at 33.0 µM 54% | [12]; at 1.2 µM -1% | [12]; at 3.7 µM 14% | [12]; at 11.0 µM 20% | [12]; at 33.0 µM 39% | [12]; at 100.0 µM 58% | [13]; at 1.2 µM 2% | [13]; at 3.7 µM 15% | [13]; at 11.0 µM 30% | [13]; at 33.0 µM 53%
active: [1]; at 3.7 µM 91% | [1]; at 11.0 µM 95% | [1]; at 33.0 µM 96% | [1]; at 100.0 µM 95% | [3]; at 1.2 µM 87% | [3]; at 3.7 µM 96% | [3]; at 11.0 µM 97% | [3]; at 33.0 µM 97% | [3]; at 100.0 µM 97% | [4]; at 100.0 µM 84% | [5]; at 1.2 µM 74% | [5]; at 3.7 µM 96% | [5]; [17] 89% | [5]; at 11.0 µM 95% | [5]; at 33.0 µM 96% | [5]; [18] 95% | [5]; at 50.0 µM 96.3% | [5]; at 100.0 µM 96% | [6]; at 3.7 µM 97% | [6]; [17] 94% | [6]; at 11.0 µM 98% | [6]; at 33.0 µM 98% | [6]; [18] 98% | [6]; at 50.0 µM 97.5% | [6]; at 100.0 µM 98% | [7]; at 1.2 µM 96% | [7]; at 3.7 µM 99% | [7]; at 11.0 µM 99% | [7]; at 33.0 µM 99% | [7]; at 100.0 µM 99% | [8]; [17] 87% | [8]; [18] 95% | [8]; at 50.0 µM 97% | [10]; [17] 98% | [10]; [18] 99% | [10]; at 50.0 µM 98.8% | [11]; [18] 72% | [11]; at 50.0 µM 83.2% | [11]; at 100.0 µM 79% | [13]; at 100.0 µM 83% | [14]; at 1.2 µM 85% | [14]; at 3.7 µM 94% | [14]; at 11.0 µM 96% | [14]; at 33.0 µM 96% | [14]; at 100.0 µM 96% | [15]; [17] 82% | [15]; [18] 97% | [15]; at 50.0 µM 97.5% | [16]; at 1.2 µM 96% | [16]; at 3.7 µM 98% | [16]; at 11.0 µM 97% | [16]; at 33.0 µM 97% | [16]; at 100.0 µM 97%

CC(C)NCCCNc1c2ccccc2nc2cccc([N+](=O)[O-])c12
active: [1]; at 1.2 µM 93% | [1]; at 3.7 µM 96% | [1]; at 11.0 µM 97% | [1]; at 33.0 µM 97% | [1]; at 100.0 µM 97% | [2]; at 11.0 µM 88% | [2]; at 33.0 µM 96% | [2]; at 100.0 µM 97% | [3]; at 1.2 µM 86% | [3]; at 3.7 µM 93% | [3]; at 11.0 µM 95% | [3]; at 33.0 µM 96% | [3]; at 100.0 µM 97% | [4]; at 33.0 µM 92% | [4]; at 100.0 µM 96% | [5]; at 1.2 µM 90% | [5]; at 3.7 µM 93% | [5]; [17] 95% | [5]; at 11.0 µM 95% | [5]; at 33.0 µM 96% | [5]; [18] 99% | [5]; at 50.0 µM 83.3% | [5]; at 100.0 µM 97% | [6]; at 1.2 µM 94% | [6]; at 3.7 µM 97% | [6]; [17] 93% | [6]; at 11.0 µM 97% | [6]; at 33.0 µM 98% | [6]; [18] 98% | [6]; at 50.0 µM 86.5% | [6]; at 100.0 µM 98% | [7]; at 1.2 µM 98% | [7]; at 3.7 µM 98% | [7]; at 11.0 µM 97% | [7]; at 33.0 µM 99% | [7]; at 100.0 µM 99% | [8]; [17] 94% | [8]; [18] 98% | [8]; at 50.0 µM 80.8% | [9]; at 3.7 µM 88% | [9]; at 11.0 µM 96% | [9]; at 33.0 µM 97% | [9]; at 100.0 µM 98% | [10]; [17] 98% | [10]; [18] 99% | [10]; at 50.0 µM 85.7% | [11]; at 11.0 µM 90% | [11]; at 33.0 µM 96% | [11]; [18] 99% | [11]; at 100.0 µM 96% | [12]; at 3.7 µM 74% | [12]; at 11.0 µM 94% | [12]; at 33.0 µM 97% | [12]; at 100.0 µM 97% | [13]; at 3.7 µM 75% | [13]; at 11.0 µM 91% | [13]; at 33.0 µM 95% | [13]; at 100.0 µM 96% | [14]; at 1.2 µM 92% | [14]; at 3.7 µM 94% | [14]; at 11.0 µM 96% | [14]; at 33.0 µM 97% | [14]; at 100.0 µM 98% | [15]; [17] 97% | [15]; [18] 99% | [15]; at 50.0 µM 77%
inactive: [2]; at 1.2 µM 13% | [2]; at 3.7 µM 57% | [4]; at 1.2 µM -1% | [4]; at 3.7 µM 38% | [4]; at 11.0 µM 58% | [9]; at 1.2 µM 35% | [11]; at 1.2 µM -11% | [11]; at 3.7 µM 53% | [11]; [17] -4% | [11]; at 50.0 µM 66.8% | [12]; at 1.2 µM 28% | [13]; at 1.2 µM 28%
